Assay outcomes deposited in PubChem by National Center for Advancing Translational Sciences (NCATS).
Rows were chosen to be rich in hits. Some 21% of all compounds tested hit in one or more screens of this group.
NS1 inh – influenza NS1 inhibition; Potency, µM (top dose mostly 46.1 µM), for the others: at the top dose activity, positive = more growth; AID 2326; hit rate 0.4% among 270,000; calls by dose curve; note: potency is the fitted concentration of half-maximal effect; actives are rising curves; nearly all actives have a fitted effect of over 50% in size
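In this qHTS, NS1 from influenza A is expressed in budding yeast, where it slows growth. Cells are switched from glucose to 2% galactose medium (pH 6.0, -URA), treated with compound, and growth recovery is read at OD600.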
Pf growth 96h – P. falciparum growth inhibition at 96 hours; P. falciparum luciferase reporter growth, 96 h; Potency, µM (series often up to 28.7 µM), for inactives: top-dose activity change, negative = inhibition, hits mostly inhibitors; hit rate 6.9% among 320,000; AID 504834; note: potency is the fitted concentration of half-maximal effect; % is set by controls: 0 for no effect and ±100 for the full control effect
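Erythrocytes infected with luciferase-expressing P. falciparum were dispensed at 2% hematocrit and 0.05% parasitemia (final), then incubated with compounds 96 hours at 37 C in 5% CO2. Luminescence after detection reagent addition reported growth.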
CHX counter – counter-screen for Shiga toxin inhibitors: cycloheximide protein synthesis inhibition; AID 2314; cell reporter, cycloheximide protein synthesis inhibition counterscreen; max response, %; hit rate 12% among 300,000; in the data active = max response mostly above about 13%, no sharp cut-off; inactive = mostly below about 14%; note: read at 38.3 µM for the half of the compounds with a filed dose; 0% is about no effect
Pf growth 48h – P. falciparum growth inhibition at 48 hours (one generation). P. falciparum luciferase growth in erythrocytes, 48 h. Potency, µM (top dose mostly 28.7 µM), without a hit: top-dose activity change, negative = inhibition, hits mostly inhibitors. hit rate 5.9% among 310,000; note: potency is the fitted concentration of half-maximal effect; % is set by controls: 0 for no effect and ±100 for the full control effect
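Erythrocytes infected with P. falciparum carrying an integrated firefly luciferase reporter (2% hematocrit, 0.1% parasitemia final) were exposed to compounds in RPMI 1640 with 0.5% Albumax at 37 C, 5% CO2. Growth inhibition was scored as reduced luminescence.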
Shiga toxin inh – inhibitors of Shiga toxin in Vero cells | Vero cells, Shiga toxin protein synthesis inhibition reporter | inhibition, % at 38.7 µM | hit rate 9.2% among 290,000 | AID 2315; in the data active = inhibition mostly above about 28%, no sharp cut-off; inactive = mostly below about 43%; note: 0% is about no effect
* hit, by the source's call; ? = inconclusive; · = no result given; [ ] = dose if it differs, or a comment. Unless noted, calls come from the whole dose curve; as a rule, active = well fitted inhibition curve with a large enough effect; inconclusive = small, poorly fitted or top-dose-only effect, or another doubt; inactive = no such curve, though single readings can be large or run the other way.

SMILES	NS1 inh	Pf growth 96h	CHX counter	Pf growth 48h	Shiga toxin inh
CC1CCC(NC(=S)NCCN(C)C)CC1 (configuration not stated)	3.3%	38.1%[5.75 µM]	23.4*	72.4%	44.8*
O=C(Nc1ccc(NC(=O)C2CC2)nc1)c1ccco1	-12.3%	·	24.0*	105.0%	59.7*
COc1cccc(CNC(=O)CN2C(=O)c3ccccc3S2(=O)=O)c1	·	81.1%	·	42.9%	·
Cc1ccc(C)c(N2CCN(C(=O)CN3C(=O)c4ccccc4C3=O)CC2)c1	-4.8%	1.1%	1.4	1.5%	-19.0
CO[C@H]1C=CO[C@@]2(C)Oc3c(C)c(O)c4c(O)c(c5c(c4c3C2=O)NC2(CCN(CC(C)C)CC2)N=5)=NC(=O)C(C)=CC=C[C@H](C)[C@H](O)[C@@H](C)[C@@H](O)[C@@H](C)[C@H](OC(C)=O)[C@@H]1C	·	·	5.7	·	-1.0
C=C(C)COc1ccc(-c2nc(N)ncc2Oc2ccccc2OC)c(O)c1	-55.7%	?	-1.6	?	4.7
Nn1c(-c2ccccc2)nc2cc(Cl)ccc2c1=O	-9.1%	0.0%	1.4	45.5%	-6.8
Cc1ccccc1-c1nnc(NC(=O)c2ccc(N3C(=O)CCC3=O)cc2)s1	-15.7%	9.28µM*	0.8	-25.6%	-14.2
CC(=O)N1N=C(c2ccc(C)o2)CC1c1ccc(Br)cc1 (configuration not stated)	-7.5%	56.2%	42.6*	41.4%	87.1*
Cc1cccc(C(=O)O/N=C(\N)Cc2ccc([N+](=O)[O-])cc2)c1	-199.0%	?	11.5	?	21.5
Cc1cc(=O)[nH]c(N/N=C/c2ccc(-c3ccc(F)cc3)o2)n1	?	50.2%	15.5	7.4%	49.6
S=C1NCN(Cc2ccco2)CN1CCc1ccccc1	-1.4%	8.28µM*	-1.6	?	1.2
CCC(CC)COC(=O)C1=C(C)NC(=O)NC1c1ccc(N(C)C)cc1 (configuration not stated)	9.5%	?	-1.9	3.2%	-8.6
Cn1ccsc1=NC(=O)c1ccccc1F	·	?	15.6	-13.4%	40.6
CCN(CC)c1ccc(NC(=O)Nc2cccc3ccccc23)cc1	1.5%	?	15.4*	?	29.5
COc1ccc(-c2cc(C)no2)cc1S(=O)(=O)Nc1cccc(CN2CCCC2)c1	9.8%	-9.7%	8.3	14.7µM*	-9.8
COc1ccc(S(=O)(=O)Nc2cc3c4c(oc3c3ccccc23)CC(C)(C)CC4=O)cc1	1.2%	?	13.4	?	49.4
N#Cc1sc2nc3c(cc2c1N)CCCC3	-7.8%	11.7µM*	23.3*	74.0%	26.9
NC(=O)c1c(NC(=O)C2CC=CCC2C(=O)O)sc2c1CCCCC2 (configuration not stated)	0.2%	?	-1.7	-0.1%	-5.1
COc1cccc(C(=O)O/N=C(\N)c2ccc([N+](=O)[O-])cc2)c1	-18.0%	38.8%	32.7*	46.7%	76.2*
COc1cc(C(F)(F)F)c(C(=O)NCc2cccc(Cl)c2)cn1	-3.1%	8.6%	-2.4	32.7%	-7.0
ON=C1c2cc(OCCN3CCCCC3)ccc2-c2ccc(OCCN3CCCCC3)cc21	-11.1%	1.47µM*	10.2	1.65µM*	14.2
CSc1ccccc1OCc1cc(C(=O)NCCc2nc(C)cc(C)n2)no1	-2.9%	6.9%	24.0*	?	43.0*
C[C@]12CC[C@H]3c4ccc(O)cc4CC[C@@H]3[C@H]1CC[C@@H]2OC(=O)CCC1CCCC1	-13.9%	13.5µM*	·	16.9µM*	·
Cc1cc(-c2cccs2)n[nH]1	-1.5%	·	13.8	7.1%	28.5
Cc1nc(CC(=O)Nc2nc(C(C)(C)C)cs2)cs1	1.5%	1.5%	17.3	2.8%	88.1*
CCCN(CC(=O)Nc1ccccc1OC)C(=O)Cn1[nH]c(=O)c2ccccc2c1=O	·	-17.8%	·	-20.4%	·
